Measured values reported in PubChem BioAssay AID1159580 (chemical genetic matrix, 2015).
Where “and” joins values, the source holds several entries; their conditions need not be identical. Identical values can stand only once. About 2,000 (36%) of roughly 5,500 compounds were called active. Roughly 18% stayed inconclusive and do not appear here. Cut-off read from the data, not from the text of the source: active = normalized growth mostly below about 0.91 (no sharp cut-off); inconclusive = no clear call, values can overlap the other calls; inactive = mostly above about 0.92. Some of the results follow.

Experiment: chemical genetic growth profiling, strain panel (AID 1159580);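 note: tested at 20 µM; growth read once vehicle control cultures reached saturation at 30 °C; 1 = growth at the plate median or of vehicle wells; lower values mean less growth of the strain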
Settings: S. cerevisiae deletion strains, growth OD

Measured: normalized growth

C#CCCCCCCCCCCCC(O)CC(O)CO (configuration not stated)
inactive: locus YAL013W, strain DEP1, stronger effect = lower value 1 | locus YAL021C, strain ccr4, stronger effect = lower value 0.979 | locus YAL026C, strain drs2, stronger effect = lower value 0.992 | locus YAL030W, strain snc1, stronger effect = lower value 0.99 | locus YBL061C, strain skt5, stronger effect = lower value 0.987 | locus YBR009C, strain hhf1, stronger effect = lower value 0.991 | locus YBR021W, strain FUR4, stronger effect = lower value 0.974 | locus YBR023C, strain chs3, stronger effect = lower value 0.983 | locus YBR171W, strain sec66, stronger effect = lower value 0.999 | locus YBR229C, strain ROT2, stronger effect = lower value 1 | locus YBR231C, strain swc5, stronger effect = lower value 0.993 | locus YBR279W, strain paf1, stronger effect = lower value 0.995 | locus YCL011C, strain gbp2, stronger effect = lower value 0.988 | locus YCL016C, strain dcc1, stronger effect = lower value 0.97 | locus YCL029C, strain bik1, stronger effect = lower value 1.01 | locus YCL061C, strain MRC1, stronger effect = lower value 0.979 | locus YCL069W, strain vba3, stronger effect = lower value 0.992 | locus YCR088W, strain abp1, stronger effect = lower value 0.985 | locus YDL005C, strain med2, stronger effect = lower value 0.974 | locus YDL035C, strain GPR1, stronger effect = lower value 0.984 | locus YDL040C, strain nat1, stronger effect = lower value 0.988 | locus YDL074C, strain BRE1, stronger effect = lower value 0.988 | locus YDL101C, strain DUN1, stronger effect = lower value 1.01 | locus YDL134C, strain PPH21, stronger effect = lower value 0.995 | locus YDL185W, strain tfp1, stronger effect = lower value 1.01 | locus YDL192W, strain arf1, stronger effect = lower value 1 | locus YDR001C, strain nth1, stronger effect = lower value 0.982 | locus YDR069C, strain doa4, stronger effect = lower value 0.994 | locus YDR101C, strain arx1, stronger effect = lower value 0.987 | locus YDR137W, strain rgp1, stronger effect = lower value 0.986 | locus YDR150W, strain NUM1, stronger effect = lower value 0.999 | locus YDR159W, strain sac3, stronger effect = lower value 1 | locus YDR162C, strain NBP2, stronger effect = lower value 1.03 | locus YDR195W, strain ref2 0.986 | locus YDR297W, strain sur2, stronger effect = lower value 0.988 | locus YDR318W, strain mcm21, stronger effect = lower value 1.01 | locus YDR334W, strain swr1, stronger effect = lower value 0.991 | locus YDR335W, strain msn5, stronger effect = lower value 0.988 | locus YDR388W, stronger effect = lower value 0.999 | locus YDR392W, strain spt3, stronger effect = lower value 0.877 | locus YDR502C, strain sam2, stronger effect = lower value 1 | locus YEL003W, strain gim4, stronger effect = lower value 0.98 | locus YEL037C, strain rad23, stronger effect = lower value 0.995 | locus YEL061C, strain CIN8 (second series), stronger effect = lower value 0.986 | locus YEL061C, strain CIN8, stronger effect = lower value 0.997 | locus YER015W, strain faa2, stronger effect = lower value 0.972 | locus YER016W, strain bim1, stronger effect = lower value 0.989 | locus YER110C, stronger effect = lower value 1 | locus YER111C, strain swi4, stronger effect = lower value 0.971 | locus YER155C, strain BEM2 (second series), stronger effect = lower value 0.953 | locus YER155C, strain BEM2, stronger effect = lower value 1.01 | locus YER167W, strain BCK2, stronger effect = lower value 0.998 | locus YFR010W, strain ubp6, stronger effect = lower value 0.993 | locus YGL078C, strain dbp3, stronger effect = lower value 1.02 | locus YGL086W, strain mad1, stronger effect = lower value 1.01 | locus YGL167C, strain pmr1, stronger effect = lower value 0.983 | locus YGL173C, strain kem1, stronger effect = lower value 0.983 | locus YGL227W, strain vid30, stronger effect = lower value 0.993 | locus YGL240W, strain doc1, stronger effect = lower value 1 | locus YGL248W, strain PDE1, stronger effect = lower value 0.997 | locus YGL253W, strain hxk2, stronger effect = lower value 0.991 | locus YGR078C, strain PAC10, stronger effect = lower value 0.981 | locus YGR135W, strain pre9, stronger effect = lower value 0.992 | locus YGR229C, strain SMI1, stronger effect = lower value 1.07 | locus YGR252W, strain gcn5, stronger effect = lower value 0.993 | locus YHR013C, strain ard1, stronger effect = lower value 0.939 | locus YHR027C, strain rpn1, stronger effect = lower value 0.984 | locus YHR079C, strain IRE1 (second series), stronger effect = lower value 1 | locus YHR094C, strain hxt1, stronger effect = lower value 1.01 | locus YHR129C, strain ARP1, stronger effect = lower value 0.996 | locus YHR142W, strain chs7, stronger effect = lower value 0.96 | locus YHR200W, strain rpn10, stronger effect = lower value 1.01 | locus YIL066C, strain RNR3, stronger effect = lower value 0.983 | locus YIL073C, strain SPO22, stronger effect = lower value 1.03 | locus YIL125W, strain kgd1, stronger effect = lower value 1.03 | locus YIR030C, strain dcg1, stronger effect = lower value 1 | locus YJL092W, strain hpr5, stronger effect = lower value 0.98 | locus YJL095W, strain BCK1 (second series), stronger effect = lower value 0.985 | locus YJL115W, strain asf1, stronger effect = lower value 0.968 | locus YJL129C, strain trk1, stronger effect = lower value 0.963 | locus YJL134W, strain LCB3, stronger effect = lower value 1.03 | locus YJL154C, strain vps35, stronger effect = lower value 0.976 | locus YJL164C, strain tpk1, stronger effect = lower value 0.982 | locus YJL166W, strain qcr8, stronger effect = lower value 0.98 | locus YJL168C, strain set2, stronger effect = lower value 1.01 | locus YJL187C, strain SWE1 (second series), stronger effect = lower value 0.992 | locus YJL187C, strain SWE1, stronger effect = lower value 0.979 | locus YJR043C, strain POL32, stronger effect = lower value 0.989 | locus YJR066W, strain TOR1, stronger effect = lower value 0.835
active: locus YHR079C, strain IRE1, stronger effect = lower value 0.782
1.03 (inactive) and 0.819 (active): locus YJL095W, strain BCK1, stronger effect = lower value
0.999 (inactive) and 0.85 (active): locus YHR030C, strain SLT2, stronger effect = lower value
